Common to all, as to assay: DAPPL (digital affinity profiling via proximity ligation, sequencing); 10 mM Tris-HCl pH 7.5, 50 mM NaCl, 1 mM DTT, 4% glycerol, room temperature, 30 min; GST-TFs on glutathione beads, 16-mer random dsDNA library, 0.1% formaldehyde crosslink after washing; high values mean tight binding
For experiment [1], the target named is T1, FLI1 (Homo sapiens, UniProt Q01543 1-452).
T1 sequence: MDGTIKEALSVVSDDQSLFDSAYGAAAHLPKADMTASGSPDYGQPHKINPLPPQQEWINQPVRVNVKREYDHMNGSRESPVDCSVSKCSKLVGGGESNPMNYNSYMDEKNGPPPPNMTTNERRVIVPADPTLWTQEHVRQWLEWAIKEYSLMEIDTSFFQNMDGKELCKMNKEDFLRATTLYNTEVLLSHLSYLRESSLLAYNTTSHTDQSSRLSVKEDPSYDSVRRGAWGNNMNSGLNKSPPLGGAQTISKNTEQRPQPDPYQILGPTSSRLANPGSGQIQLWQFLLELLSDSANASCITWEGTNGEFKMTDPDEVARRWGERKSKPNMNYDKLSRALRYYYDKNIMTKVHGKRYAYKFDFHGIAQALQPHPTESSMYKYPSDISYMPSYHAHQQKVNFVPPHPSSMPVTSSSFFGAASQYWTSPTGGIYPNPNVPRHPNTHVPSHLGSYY
As to conditions: protein: recombinant; tags: N-terminal GST; dsDNA, one strand shown. The gist of the method: (§1)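 After expression in yeast as GST fusions, human transcription factors were bound to glutathione beads, DNA-barcoded and mixed with a tag-only sample. The pools were incubated with 200 nmole of a 16-mer random double-stranded DNA library in Tris/NaCl/DTT/glycerol buffer (30 min, room temperature), washed and crosslinked with 0.1% formaldehyde. Proximity ligation with BsaI/T4 ligase ran for 1 h at 37 °C, before PCR amplification and sequencing on an Illumina NextSeq500. Binding signal is a hexamer's read frequency for a factor divided by its frequency for the tag-only sample.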

The target of experiment [2] is T2, ELK1 (Homo sapiens, UniProt P19419 1-428).
T2 sequence: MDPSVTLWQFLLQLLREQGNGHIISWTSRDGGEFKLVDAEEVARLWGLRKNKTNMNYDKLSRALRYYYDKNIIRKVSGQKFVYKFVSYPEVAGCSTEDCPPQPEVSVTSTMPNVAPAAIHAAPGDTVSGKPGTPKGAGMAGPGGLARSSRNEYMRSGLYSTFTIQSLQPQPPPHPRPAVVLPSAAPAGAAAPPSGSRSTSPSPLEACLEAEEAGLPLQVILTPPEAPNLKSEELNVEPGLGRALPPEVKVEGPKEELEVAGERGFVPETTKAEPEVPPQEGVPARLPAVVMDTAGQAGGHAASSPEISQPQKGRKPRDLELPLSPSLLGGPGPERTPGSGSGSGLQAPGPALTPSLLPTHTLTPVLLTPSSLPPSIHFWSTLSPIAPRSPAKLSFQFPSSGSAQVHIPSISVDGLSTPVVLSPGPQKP
As to conditions: protein: recombinant; tags: N-terminal GST; dsDNA, one strand shown. Summed up:
as §1

Experiment [3] deals with T3, GABPA (Homo sapiens, UniProt Q06546 1-454).
T3 sequence: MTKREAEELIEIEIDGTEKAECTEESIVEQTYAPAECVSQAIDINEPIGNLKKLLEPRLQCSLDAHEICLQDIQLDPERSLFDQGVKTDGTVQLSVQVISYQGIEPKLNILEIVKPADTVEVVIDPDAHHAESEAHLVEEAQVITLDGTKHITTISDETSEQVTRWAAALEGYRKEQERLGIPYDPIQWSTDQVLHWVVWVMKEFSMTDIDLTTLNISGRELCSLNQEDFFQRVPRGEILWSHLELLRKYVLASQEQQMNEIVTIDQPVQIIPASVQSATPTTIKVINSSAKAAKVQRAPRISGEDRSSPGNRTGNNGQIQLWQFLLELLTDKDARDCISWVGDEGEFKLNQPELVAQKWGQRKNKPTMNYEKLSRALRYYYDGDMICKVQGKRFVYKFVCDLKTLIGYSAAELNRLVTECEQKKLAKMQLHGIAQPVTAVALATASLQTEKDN
As to conditions: protein: recombinant; tags: N-terminal GST; dsDNA, one strand shown. Summed up:
as §1

Experiment [4] deals with T4, ERG (Homo sapiens, UniProt P11308 1-479).
T4 sequence: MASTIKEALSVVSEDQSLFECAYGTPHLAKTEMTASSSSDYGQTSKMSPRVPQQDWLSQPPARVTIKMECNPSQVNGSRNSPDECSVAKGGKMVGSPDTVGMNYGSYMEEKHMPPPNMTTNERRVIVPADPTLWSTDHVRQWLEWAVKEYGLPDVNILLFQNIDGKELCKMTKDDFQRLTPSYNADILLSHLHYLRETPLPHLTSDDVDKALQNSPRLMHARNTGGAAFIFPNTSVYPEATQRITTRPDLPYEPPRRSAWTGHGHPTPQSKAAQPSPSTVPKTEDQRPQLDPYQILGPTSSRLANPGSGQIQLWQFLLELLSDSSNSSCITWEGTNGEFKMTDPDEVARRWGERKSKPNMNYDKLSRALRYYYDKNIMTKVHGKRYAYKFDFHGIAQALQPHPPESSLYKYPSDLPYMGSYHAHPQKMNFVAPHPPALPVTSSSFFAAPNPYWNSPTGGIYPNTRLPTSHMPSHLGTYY
The following applies: protein: recombinant; tags: N-terminal GST; dsDNA, one strand shown. Summed up:
as §1

Experiment [5] concerns the target ELF1 (Homo sapiens, UniProt P32519 1-619). The following applies: protein: recombinant; tags: N-terminal GST; dsDNA, one strand shown. Summed up: as §1
For experiment [6], the target named is T5, EHF (Homo sapiens, UniProt Q9NZC4 1-300).
T5 sequence: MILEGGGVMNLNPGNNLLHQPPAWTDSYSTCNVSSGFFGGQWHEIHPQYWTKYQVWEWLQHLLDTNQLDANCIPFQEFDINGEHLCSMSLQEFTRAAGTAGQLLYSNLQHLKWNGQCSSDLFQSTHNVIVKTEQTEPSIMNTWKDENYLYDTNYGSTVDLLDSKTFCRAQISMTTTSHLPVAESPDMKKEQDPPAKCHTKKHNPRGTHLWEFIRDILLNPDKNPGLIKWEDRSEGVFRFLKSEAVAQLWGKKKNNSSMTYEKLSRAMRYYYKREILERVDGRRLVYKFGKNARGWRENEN
The following applies: protein: recombinant; tags: N-terminal GST; dsDNA, one strand shown. The gist of the method:
as §1

The target in experiment [7] is SPI1 (Homo sapiens, UniProt P17947 1-270). As to conditions: protein: recombinant; tags: N-terminal GST; dsDNA, one strand shown. The gist of the method: as §1
Experiment [8] addresses SPIB (Homo sapiens, UniProt Q01892 1-262). The following applies: protein: recombinant; tags: N-terminal GST; dsDNA, one strand shown. Summed up:
as §1

The target of experiment [9] is T6, ELK3 (Homo sapiens, UniProt P41970 1-407).
T6 sequence: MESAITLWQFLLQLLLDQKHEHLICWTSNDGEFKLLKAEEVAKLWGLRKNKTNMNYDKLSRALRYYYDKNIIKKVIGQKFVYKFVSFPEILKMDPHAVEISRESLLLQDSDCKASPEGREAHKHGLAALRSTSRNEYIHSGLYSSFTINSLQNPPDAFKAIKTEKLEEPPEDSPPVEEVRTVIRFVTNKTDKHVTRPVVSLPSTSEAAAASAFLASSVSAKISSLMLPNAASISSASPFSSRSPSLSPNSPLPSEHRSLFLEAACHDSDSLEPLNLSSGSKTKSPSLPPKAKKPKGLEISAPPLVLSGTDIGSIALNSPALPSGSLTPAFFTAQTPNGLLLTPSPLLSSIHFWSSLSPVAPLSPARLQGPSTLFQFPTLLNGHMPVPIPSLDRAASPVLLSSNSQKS
As to conditions: protein: recombinant; tags: N-terminal GST; dsDNA, one strand shown. Summed up: as §1

Experiment [10] deals with T7, FEV (Homo sapiens, UniProt Q99581 1-238).
T7 sequence: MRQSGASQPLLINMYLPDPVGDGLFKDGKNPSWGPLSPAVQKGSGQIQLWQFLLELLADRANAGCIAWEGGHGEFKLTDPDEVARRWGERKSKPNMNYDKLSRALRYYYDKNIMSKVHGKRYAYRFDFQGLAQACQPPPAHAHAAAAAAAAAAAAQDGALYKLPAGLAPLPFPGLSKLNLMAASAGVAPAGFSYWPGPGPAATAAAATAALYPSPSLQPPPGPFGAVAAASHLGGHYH
As to conditions: protein: recombinant; tags: N-terminal GST; dsDNA, one strand shown. Summed up:
as §1

For experiment [11], the target named is ETV5 (Homo sapiens, UniProt P41161 1-510). The following applies: protein: recombinant; tags: N-terminal GST; dsDNA, one strand shown. Summed up:
as §1

Experiment [12] has as its target HSF1 (Homo sapiens, UniProt Q00613 1-529). As to conditions: protein: recombinant; tags: N-terminal GST; chain copies: 3; dsDNA, one strand shown. The gist of the method: as §1
The target of experiment [13] is T8, SPIC (Homo sapiens, UniProt Q8N5J4 1-248).
T8 sequence: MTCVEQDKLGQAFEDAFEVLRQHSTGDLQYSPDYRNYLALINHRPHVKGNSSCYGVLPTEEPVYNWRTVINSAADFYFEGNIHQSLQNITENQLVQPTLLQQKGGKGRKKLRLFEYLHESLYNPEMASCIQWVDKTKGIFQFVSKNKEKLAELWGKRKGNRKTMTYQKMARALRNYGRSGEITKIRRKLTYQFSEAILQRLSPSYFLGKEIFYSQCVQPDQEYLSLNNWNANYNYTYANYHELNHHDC
The following applies: protein: recombinant; tags: N-terminal GST; dsDNA, one strand shown. Summed up:
as §1

Experiment [14] has as its target ELF4 (Homo sapiens, UniProt Q99607 1-663). The following applies: protein: recombinant; tags: N-terminal GST; dsDNA, one strand shown. Summed up:
as §1

Experiment [15] addresses T9, ELK4 (Homo sapiens, UniProt P28324-2 1-405).
T9 sequence: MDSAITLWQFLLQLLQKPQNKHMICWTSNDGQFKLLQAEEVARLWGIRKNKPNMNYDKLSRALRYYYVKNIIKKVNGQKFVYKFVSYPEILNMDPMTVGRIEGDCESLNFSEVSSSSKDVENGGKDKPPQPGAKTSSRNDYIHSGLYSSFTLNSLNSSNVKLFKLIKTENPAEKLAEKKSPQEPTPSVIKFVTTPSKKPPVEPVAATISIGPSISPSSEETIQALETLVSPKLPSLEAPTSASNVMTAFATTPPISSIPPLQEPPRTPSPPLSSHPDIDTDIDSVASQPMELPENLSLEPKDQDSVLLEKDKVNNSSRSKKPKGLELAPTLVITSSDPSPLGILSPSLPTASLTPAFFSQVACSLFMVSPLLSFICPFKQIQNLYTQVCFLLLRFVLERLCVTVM
The following applies: protein: recombinant; tags: N-terminal GST; dsDNA, one strand shown. Summed up: as §1

Experiment [16] deals with T10, ETV2 (Homo sapiens, UniProt O00321 1-342).
T10 sequence: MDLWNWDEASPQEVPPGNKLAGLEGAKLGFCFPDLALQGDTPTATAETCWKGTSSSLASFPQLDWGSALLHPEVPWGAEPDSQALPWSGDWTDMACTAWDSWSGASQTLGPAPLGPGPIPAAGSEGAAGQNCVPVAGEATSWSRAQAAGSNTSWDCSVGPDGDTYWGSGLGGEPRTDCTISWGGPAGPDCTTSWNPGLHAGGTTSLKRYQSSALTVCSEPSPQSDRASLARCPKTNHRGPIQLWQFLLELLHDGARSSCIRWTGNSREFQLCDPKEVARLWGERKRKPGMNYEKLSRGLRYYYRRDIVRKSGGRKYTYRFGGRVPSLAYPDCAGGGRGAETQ
The following applies: protein: recombinant; tags: N-terminal GST; dsDNA, one strand shown. The gist of the method:
as §1

Experiment [17] concerns the target T11, ELF3 (Homo sapiens, UniProt P78545 1-371).
T11 sequence: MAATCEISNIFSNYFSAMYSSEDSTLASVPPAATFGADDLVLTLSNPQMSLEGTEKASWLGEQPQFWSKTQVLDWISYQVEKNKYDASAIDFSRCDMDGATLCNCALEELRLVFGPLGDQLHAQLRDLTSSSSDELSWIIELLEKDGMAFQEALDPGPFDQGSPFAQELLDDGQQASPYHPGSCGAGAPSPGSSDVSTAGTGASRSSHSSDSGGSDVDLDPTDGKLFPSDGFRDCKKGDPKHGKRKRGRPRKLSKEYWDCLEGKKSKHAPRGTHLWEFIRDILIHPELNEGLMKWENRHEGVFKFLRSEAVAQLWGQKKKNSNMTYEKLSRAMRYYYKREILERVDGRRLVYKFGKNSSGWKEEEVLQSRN
The following applies: protein: recombinant; tags: N-terminal GST; dsDNA, one strand shown. Summed up: as §1

Experiment [18] deals with ETV1 (Homo sapiens, UniProt P50549 1-477). The following applies: protein: recombinant; tags: N-terminal GST; dsDNA, one strand shown. The gist of the method: as §1
ETV1, sequence (P50549 whole entry): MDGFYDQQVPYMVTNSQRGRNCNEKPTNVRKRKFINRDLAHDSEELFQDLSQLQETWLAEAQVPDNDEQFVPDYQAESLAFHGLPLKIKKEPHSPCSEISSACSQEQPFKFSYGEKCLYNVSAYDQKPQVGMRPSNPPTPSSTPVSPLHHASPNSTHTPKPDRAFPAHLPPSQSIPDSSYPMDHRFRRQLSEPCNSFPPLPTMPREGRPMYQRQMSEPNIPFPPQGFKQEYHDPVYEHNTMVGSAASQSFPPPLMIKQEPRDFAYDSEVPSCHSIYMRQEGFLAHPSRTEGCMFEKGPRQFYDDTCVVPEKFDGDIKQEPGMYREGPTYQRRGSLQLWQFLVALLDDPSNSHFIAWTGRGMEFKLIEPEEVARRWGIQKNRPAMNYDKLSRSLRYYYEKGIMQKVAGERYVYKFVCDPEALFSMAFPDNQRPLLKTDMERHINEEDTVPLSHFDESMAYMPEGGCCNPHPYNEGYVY

SPIB, sequence (Q01892 whole entry): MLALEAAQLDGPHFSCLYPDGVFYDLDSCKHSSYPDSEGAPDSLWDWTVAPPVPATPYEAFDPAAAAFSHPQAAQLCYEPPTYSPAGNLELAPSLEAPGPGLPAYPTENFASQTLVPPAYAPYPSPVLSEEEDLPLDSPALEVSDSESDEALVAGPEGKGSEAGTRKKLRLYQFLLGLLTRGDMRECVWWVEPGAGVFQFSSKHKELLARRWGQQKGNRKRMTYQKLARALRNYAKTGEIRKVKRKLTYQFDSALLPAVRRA
HSF1, sequence (Q00613 whole entry): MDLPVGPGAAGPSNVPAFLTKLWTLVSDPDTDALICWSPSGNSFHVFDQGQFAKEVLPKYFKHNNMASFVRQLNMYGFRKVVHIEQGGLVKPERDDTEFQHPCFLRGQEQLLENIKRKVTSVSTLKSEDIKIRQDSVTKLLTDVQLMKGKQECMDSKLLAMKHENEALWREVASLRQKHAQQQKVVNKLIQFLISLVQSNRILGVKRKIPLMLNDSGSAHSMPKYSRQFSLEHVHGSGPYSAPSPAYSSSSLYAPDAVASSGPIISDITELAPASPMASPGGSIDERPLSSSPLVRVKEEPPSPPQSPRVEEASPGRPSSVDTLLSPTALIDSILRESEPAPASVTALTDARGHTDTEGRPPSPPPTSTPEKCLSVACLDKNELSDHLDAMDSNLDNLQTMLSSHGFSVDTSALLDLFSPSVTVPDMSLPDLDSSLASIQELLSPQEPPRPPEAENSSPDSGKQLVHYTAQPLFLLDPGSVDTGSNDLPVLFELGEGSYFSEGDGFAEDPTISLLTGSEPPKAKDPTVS
ELF1, sequence (P32519 whole entry): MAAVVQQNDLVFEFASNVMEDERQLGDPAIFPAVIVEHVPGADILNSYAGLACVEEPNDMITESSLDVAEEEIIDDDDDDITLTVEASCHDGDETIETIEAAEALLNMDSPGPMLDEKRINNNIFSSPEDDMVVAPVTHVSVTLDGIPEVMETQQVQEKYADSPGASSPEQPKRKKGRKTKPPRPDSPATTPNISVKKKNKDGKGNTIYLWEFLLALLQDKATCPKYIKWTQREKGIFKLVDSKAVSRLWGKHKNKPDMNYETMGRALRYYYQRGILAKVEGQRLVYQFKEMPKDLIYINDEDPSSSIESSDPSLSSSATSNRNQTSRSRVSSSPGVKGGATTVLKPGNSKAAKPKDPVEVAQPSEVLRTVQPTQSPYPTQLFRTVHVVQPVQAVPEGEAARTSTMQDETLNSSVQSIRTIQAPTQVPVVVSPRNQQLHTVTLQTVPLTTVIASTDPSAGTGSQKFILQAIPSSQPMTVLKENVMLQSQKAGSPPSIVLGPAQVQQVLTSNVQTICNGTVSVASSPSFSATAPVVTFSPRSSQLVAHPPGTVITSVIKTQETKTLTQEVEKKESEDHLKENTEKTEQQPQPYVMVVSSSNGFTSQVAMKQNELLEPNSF
ETV5, sequence (P41161 whole entry): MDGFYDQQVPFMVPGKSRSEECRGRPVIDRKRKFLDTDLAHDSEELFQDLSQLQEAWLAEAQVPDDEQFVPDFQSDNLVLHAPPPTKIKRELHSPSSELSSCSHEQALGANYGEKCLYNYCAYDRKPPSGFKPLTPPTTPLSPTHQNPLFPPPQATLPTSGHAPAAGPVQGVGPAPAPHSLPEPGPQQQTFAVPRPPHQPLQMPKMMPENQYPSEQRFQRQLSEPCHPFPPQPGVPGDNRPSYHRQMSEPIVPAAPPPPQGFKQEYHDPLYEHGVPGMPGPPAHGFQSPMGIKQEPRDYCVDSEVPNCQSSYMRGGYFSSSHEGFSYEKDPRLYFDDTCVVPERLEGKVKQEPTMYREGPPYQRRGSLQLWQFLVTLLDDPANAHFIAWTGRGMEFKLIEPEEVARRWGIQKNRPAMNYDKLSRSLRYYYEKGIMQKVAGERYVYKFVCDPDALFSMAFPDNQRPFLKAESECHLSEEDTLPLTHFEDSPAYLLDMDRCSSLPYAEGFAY
ELF4, sequence (Q99607 whole entry): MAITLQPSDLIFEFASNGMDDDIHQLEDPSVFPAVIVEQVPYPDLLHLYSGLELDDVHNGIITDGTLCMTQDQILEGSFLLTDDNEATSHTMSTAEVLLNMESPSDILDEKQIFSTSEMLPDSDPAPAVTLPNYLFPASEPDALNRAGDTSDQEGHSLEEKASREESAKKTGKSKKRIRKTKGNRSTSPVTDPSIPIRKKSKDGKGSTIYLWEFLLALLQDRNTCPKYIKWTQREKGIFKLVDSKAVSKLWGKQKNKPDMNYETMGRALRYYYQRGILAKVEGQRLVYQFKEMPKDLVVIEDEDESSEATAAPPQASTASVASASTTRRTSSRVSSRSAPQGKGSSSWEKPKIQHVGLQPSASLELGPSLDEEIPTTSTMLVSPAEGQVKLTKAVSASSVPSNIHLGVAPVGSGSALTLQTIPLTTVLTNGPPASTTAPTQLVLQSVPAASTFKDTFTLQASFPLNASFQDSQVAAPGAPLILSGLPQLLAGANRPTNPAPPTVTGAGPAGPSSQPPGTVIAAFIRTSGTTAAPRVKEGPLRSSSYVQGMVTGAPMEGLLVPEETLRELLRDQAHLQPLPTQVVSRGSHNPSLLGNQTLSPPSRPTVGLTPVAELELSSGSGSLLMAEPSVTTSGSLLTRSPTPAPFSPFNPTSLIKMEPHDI

For AACGAC, the binding signal was 1.14 fold enrichment (6-mer frequency, TF over GST control) in experiment [1]; 1.19 fold enrichment (6-mer frequency, TF over GST control) in experiment [2]; 1.18 fold enrichment (6-mer frequency, TF over GST control) in [3]; 1.14 fold enrichment (6-mer frequency, TF over GST control) in experiment [4]; 1.09 fold enrichment (6-mer frequency, TF over GST control) in experiment [5]; 1.1 fold enrichment (6-mer frequency, TF over GST control) in experiment [6]. Further, the binding signal in [7] was 1.12 fold enrichment (6-mer frequency, TF over GST control); in experiment [8] it was 1.04 fold enrichment (6-mer frequency, TF over GST control); in [9], 1.06 fold enrichment (6-mer frequency, TF over GST control); in [10], 1.16 fold enrichment (6-mer frequency, TF over GST control); in experiment [11], 1.14 fold enrichment (6-mer frequency, TF over GST control); in experiment [12], 1.01 fold enrichment (6-mer frequency, TF over GST control). Further, the binding signal is 1.04 fold enrichment (6-mer frequency, TF over GST control) in experiment [13]; 1.18 fold enrichment (6-mer frequency, TF over GST control) in [14]; 1.03 fold enrichment (6-mer frequency, TF over GST control) in experiment [15]; 1.04 fold enrichment (6-mer frequency, TF over GST control) in experiment [16]; 1.02 fold enrichment (6-mer frequency, TF over GST control) in experiment [17]; 1.15 fold enrichment (6-mer frequency, TF over GST control) in [18].

The values are drawn from article PMC7862700, “An all-to-all approach to the identification of sequence-specific readers for epigenetic DNA modifications on cytosine”.
